Experimental data as given in PubChem BioAssay (NCATS).
Records with an inconclusive call do not appear. Active and inactive are the calls of the source. The call rests on the fitted dose curve; in most records, active means well fitted inhibition curve with a large enough effect; inconclusive means small, poorly fitted or top-dose-only effect, or effect the other way; inactive means flat fitted curve, though single readings scatter.

assay: qHTS for Inhibitors of Plasmodium falciparum (CP250) proliferation (AID 504320); details: P. falciparum CP250 in erythrocytes, SYBR Green DNA, 72 h; series mostly up to 6.7 µM
Description: Plasmodium falciparum is a virulent malarial parasite that kills 1-2 million people worldwide each year. Malaria not only inflicts tremendous suffering and morbidity on the human population, but has dramatically influenced the course of civilization with profound sociological and economic implications (Shah, S. 2010). Transmitted by mosquitoes, the sporozoite form of the parasite enters the blood stream to infect hepatocytes, where they become merozoites that infect red blood cells (erythrocytes). Within erythrocytes, merozoites begin a […] cycle of growth and division, after which the parasite is released to infect new red blood cells. Gametocytes, which form within erythrocytes as well, circulate in the bloodstream and are ingested by the mosquito, thereby completing the life cycle (see CDC website). To profile malarial lines for differential chemical responses and to identify inhibitors of malarial growth, an assay that measures P. falciparum growth and replication within erythrocytes was employed. This assay uses a DNA binding fluorescent dye (SYBR Green) to detect parasite DNA following cell lysis. Because mature erythrocytes lack DNA, only Plasmodium-derived DNA is detected. The P. falciparum line cp250, derived from a malarial isolate from Cambodia, (Mu, J., et al. 2010) was added to the panel of lines, Dd2, HB3, 7G8 and GB4 in this study. Laboratory of Assay Development and Screening Technology [ADST] and NIH Chemical Genomics Center [NCGC] Boston University, Chemistry Department, Center for Chemical Methodology and Library Development [CMLD-BU] NIH National Institute of Allergy and Infectious Diseases [NIAID]
ADST Assay Protocol Summary: The 1536-well SYBR Green viability assay was based on the method of Bennett et al (2004) and described previously in 1536-well format (Yuan J., et al. 2009). For screening 3 ul culture medium was dispensed into 1536 well black clear bottom plates (Aurora Biotechnologies) using a Multidrop Combi (Thermo Fisher Scientific Inc.), 23 nL compounds in DMSO were added by a pin transfer (Cleveland, P.H. and Koutz, P.J, 2005) using a pin tool-based delivery system (Kalypsys), and 5 ul of erythrocytes infected with P. falciparum one of five lines (cp250, Dd2, HB3, 7G8 or GB4, 0.3% parasitemia, 2.5% hematocrit final concentration) were added. The plates were incubated at 37C in a humidified incubator in 5% CO2 for 72 h, and 2 ul lysis buffer (20 mM Tris HCl, 10 mM EDTA, 0.16% saponin, 1.6% triton X, 10X SYBR Green I (supplied as 10,000X final concentration by Invitrogen) was added to each well. The plates were mixed for 25 sec with gentle shaking and incubated overnight at room temperature in the dark. The following morning, fluorescence intensity at 485(14) nm excitation and 535(25) nm emission wavelengths was measured on an EnVision (Perkin Elmer) plate reader. Plate reads were normalized relative to the control inhibitor (0.29 uM artemisinin) and vehicle (DMSO) wells present on each plate and then corrected by an algorithm using vehicle-only control plates at the beginning and end of the compound plate stack. References Shah, S. (2010). The Fever: how malaria has ruled humankind for 500,000 years. New York, Sarah Crichton Books. CDC web site, http://www.cdc.gov/malaria/about/biology/index.html Mu, J., Myers, R.A., Jiang, H., Liu, S., Ricklefs, S., Waisberg, M., Chotivanich, K., Wilairatana, P., Krudsood, S., White, N.J., et Plasmodium falciparum genome-wide scans for positive selection, recombination hot spots and resistance to antimalarial drugs Nature Genetics 2010, 42, pp 268-271 Bennett TN, Paguio, M., Gligorijevic, B., Seudieu, C., Kosar, A. D., Davidson, E., and Roepe, P. D. Novel, rapid, and inexpensive cell-based quantification of antimalarial drug efficacy Antimicrobial Agents Chemother. 2004, 48(5): pp 1807-10 Yuan J, Johnson RL, Huang RL, Wichterman J, Jiang HY, Hayton K, Fidock DA, Wellems TE, Inglese J, Austin CP, Su XZ. […]

Compound | outcome
COC(=O)C1=C2CCCO[C@H]2[C@@H]2[C@@H](C)[C@H](OC)c3ccccc3[C@@H]12 | inactive
CCOC(=O)[C@]12C[C@@H]3OCCN(C(=O)N[C@@H]1c1ccccc1)[C@@H]32 | inactive
C=C1[C@@H]2CCN3C(=O)N[C@@H](c4ccccc4)[C@@]1(C(=O)OCC)C23 (stereo partly specified) | inactive
CC(=O)[C@]12C[C@@H]3CCN(C(=O)N[C@@H]1c1ccccc1)[C@@]32C | inactive
COC(=O)C1=NN=C(C(=O)OC)[C@@]2(C)c3ccccc3NC12 (stereo partly specified) | inactive
COC(=O)[C@]12C[C@@H]3CCN(C(=O)N[C@@H]1c1ccccc1)[C@@]32C | inactive
CC(=O)[C@]12[C@H](c3ccccc3)[C@@H]3CCN(C(=O)N[C@H]1c1ccccc1)[C@@]32C | inactive
CC(=O)[C@]12C[C@]3(C)CCCN(C(=O)N[C@@H]1c1ccccc1)C32 (stereo partly specified) | inactive
COC(=O)[C@@H]1[C@@H](c2ccccc2)[C@H]2C(=O)c3c(OC)cc(OC)cc3O[C@@]12c1ccc(OC)cc1 | inactive
COC(=O)C1=C2CCO[C@H]2[C@@H]2[C@@H](C)[C@H](OC)c3ccccc3[C@@H]12 | inactive
COC(=O)C1C2CC(C)C(c3ccccc32)N1C(=O)C(F)(F)F (stereo unspecified) | inactive
C=C(C)C(=O)CP(=O)(OCC)OCC | inactive
CCOC(=O)[C@@]12[C@@H]3[C@@H](CCN3C(=O)N[C@H]1c1ccccc1)C2(C)C | inactive
CCOC(=O)[C@@]12C3[C@@H](CCN3C(=O)N[C@@H]1c1ccccc1)[C@@H]2C (stereo partly specified) | inactive
CCOC(=O)[C@]12C[C@@H]3CCN(C(=O)N(C(C)=O)[C@@H]1c1ccccc1)[C@@H]32 | inactive
CCC[C@]12CCN3C(=O)N[C@@H](c4ccccc4)[C@](C(=O)OCC)(C1)[C@H]32 | inactive

Compound | outcome
COC(=O)[C@@]1(C=C2c3ccc(F)cc3[C@@H](OC)[C@@H]2C)[C@@H]2Oc3ccccc3[C@@H]21 | inactive
CCOC(=O)[C@]12C[C@]3(OC)CCN(C(=O)N[C@@H]1c1ccccc1)[C@@H]32 | inactive
CCOC(=O)[C@]12C[C@]3(C)CCCN(C(=O)N[C@@H]1c1ccccc1)[C@@H]32 | inactive
COC(=O)C1=C2CCO[C@@H]2[C@H]2[C@@H](C)[C@H](OC)c3ccccc3[C@H]12 | inactive
CCOC(=O)[C@]12C[C@]3(C)CCN(C(=O)N[C@@H]1c1ccccc1)[C@@H]32 | inactive
COC(=O)[C@@]1(C=C[C@@H](C)[C@H](OC)c2ccccc2Br)[C@@H]2Oc3ccccc3[C@@H]21 | inactive
COC(=O)C12CC3=CCC4C(=O)N(c5ccccc5)C(=O)C4C3Cc3ccccc3[C@H]1CNC2=O (stereo partly specified) | inactive
COC(=O)C1c2c(n(C)c3ccccc23)[C@H]2[C@@H](C)[C@H](OC)c3ccccc3[C@@H]12 (stereo partly specified) | inactive
COC(=O)[C@@]1(C=C2c3ccccc3[C@@H](OC)[C@@H]2C)[C@@H]2Oc3ccccc3[C@@H]21 | inactive
COC(=O)C1=C[C@H]([C@@H](C)[C@H](OC)c2ccccc2Br)[C@H]2[C@H]1c1ccccc1N2C | inactive
CO[C@@H]1c2ccccc2[C@H]2C(C(=O)O)c3c(n(C)c4ccccc34)[C@H]2[C@H]1C (stereo partly specified) | inactive
COC(=O)C1(C)C2CC(C)C(c3ccccc32)N1C(=O)C(F)(F)F (stereo unspecified) | inactive
CC(=O)[C@]12C[C@@H]3CCCN(C(=O)N[C@@H]1c1ccccc1)[C@@H]32 | inactive
COC(=O)[C@@]12Cc3ccccc3[C@H]1C[C@H](C)[C@@H](C)N2C(=O)C(F)(F)F | inactive
CC(=O)[C@@]12C3[C@@H](CCN3C(=O)N[C@H]1c1ccccc1)[C@H]2c1ccccc1 (stereo partly specified) | inactive
